CF NFkB inh – cystic fibrosis NF-kB activation inhibition | KKLEB NF-kB-GFP reporter, PAF-induced, GFP fluorescence overnight | inhibition, % at 5 µM | hit rate 0.86% among 360,000;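 active = at least 50% inhibition at 5 µM, scaled per plate between neutral and stimulator controls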;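 note: PAF is a Pseudomonas aeruginosa culture filtrate used as stimulus; plate controls were PAF-stimulated DMSO wells for no effect and unstimulated DMSO wells for full effect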
TWEAK Fn14 block – inhibitors of TWEAK-Fn14 interaction signaling; TWEAK-stimulated Fn14 reporter cells, luciferase luminescence, 8 h; inhibition, % at 10 µM; hit rate 2% among 360,000; in the data active = inhibition above about 50%
KKLEB cytotox – CF airway cell cytotoxicity counter-screen; AID 602141; hit rate 0.36% among 360,000; activity change (cytotoxicity), % at 5 µM; KKLEB CF airway cells viability, ATPlite luminescence, overnight; stronger effect = lower value; cells stimulated with P. aeruginosa culture filtrate;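 active = corrected activity change at or below -50% at 5 µM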
HIF-2a inh – HIF-2a inhibition | 786-0 RCC cells HIF-2a reporter, luciferase luminescence, overnight | inhibition, % at 18.8 µM | hit rate 0.72% among 360,000;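 active = inhibition of the luminescence signal of 40% or more relative to plate controls, in a single-dose primary screen at 18.75 µM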
TROY signal inh – blocks TROY-dependent signaling in reporter cells; Q293 LMP1-TROYcd NF-kB luciferase reporter, 4 h; hit rate 0.98% among 360,000; inhibition, % at 10 µM;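 active = compounds whose plate-normalised and pattern-corrected inhibition of the luciferase reporter signal at the single screening dose is 50% or more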
Peg3 promoter – reduces Peg3 promoter-driven luciferase expression in HeLa. hit rate 1.7% among 360,000. HeLa PEG-Prom luciferase reporter, luminescence, overnight. inhibition, % at 20 µM;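 active = inhibition of at least 50% at 20 µM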
An asterisk follows results filed as active; · = no result given. Hits are enriched below; roughly 4% of the tested compounds scored in any of these assays.

SMILES | CF NFkB inh | TWEAK Fn14 block | KKLEB cytotox | HIF-2a inh | TROY signal inh | Peg3 promoter
Cc1cc(NC(=O)c2cccc(Br)c2)n[nH]1 | 5.0 | -17.7 | -0.2 | -229.5 | -63.0 | 70.2*
Oc1ccc(C[C@@H]2CNCCN2CCC23CC4CC(CC(C4)C2)C3)cc1 | 8.0 | -1.6 | -11.2 | 1.4 | 12.0 | 50.6*
C[C@H]1[C@H](C)CC[C@]2(C(=O)O)CC[C@]3(C)C(=CC[C@@H]4[C@@]5(C)C[C@@H](O)[C@H](O)C(C)(C)[C@@H]5CC[C@]43C)[C@H]12 | 11.9 | -83.4 | -11.5 | 35.4 | 7.4 | 22.7
CC(C)(C)c1ccc(/C=N/NC(=O)c2ccccn2)cc1 | -4.6 | 71.0* | -34.8 | -110.5 | 52.3* | -88.2
CS(=O)(=O)N1CCN(c2ccccc2NC(=O)c2cc3ccccc3o2)CC1 | -15.7 | 40.8 | -8.9 | -2.9 | 15.2 | 36.2
Cc1ccccc1C(=O)N1CCN(c2ccc([N+](=O)[O-])c(NCc3cccnc3)c2)CC1 | -17.8 | 1.6 | 9.1 | 18.6 | 8.1 | 45.9
O=C(Nc1cccc([N+](=O)[O-])c1)c1ccc2ccccc2c1O | 37.1 | 52.7* | -35.3 | -454.2 | 21.1 | -238.4
O=C(/C=C/c1ccc(F)cc1)NC(=S)N1CCCCC1c1cccnc1 (centres undefined) | -2.1 | -4.7 | 2.4 | -0.2 | -20.2 | 1.3
CC1(C(=O)NCc2ccccc2)CCC(=O)N1CCCn1ccnc1 (centres undefined) | -8.5 | -1.0 | -3.5 | 0.8 | 13.1 | 6.7
C[C@@H]1CC[C@]2(C(=O)O)CC[C@]3(C)C(=CCC4[C@]56CC[C@@](O)(OC5)C(C)(C)C6CC[C@]43C)C2[C@H]1C (some centres undefined) | 40.3 | 7.5 | 10.5 | 0.9 | 62.6* | 26.8
COCCCNc1ccn2nc(-c3ccc(OCc4ccccc4)cc3)cc2n1 | -6.5 | 78.5* | -8.8 | -200.4 | 49.4 | -53.0
Cn1c(=O)c2c(nc(NCCNC(=O)c3ccco3)n2Cc2ccccc2)n(C)c1=O | -11.1 | 98.4* | -0.7 | 13.2 | -14.1 | 17.9
Cc1csc(SCC(=O)Nc2cccc3nsnc23)n1 | 64.4* | 49.7 | -5.8 | -86.0 | 3.5 | -75.3
Cc1ccc2nc(NC(=O)c3ccc(OCC4CCCO4)cc3)sc2c1 (centres undefined) | -18.0 | 90.3* | 1.1 | -170.4 | 37.4 | -40.3
CN1C2CCC1/C(=C\c1ccccc1F)C(=O)/C2=C/c1ccccc1F | -13.6 | 83.4* | 3.4 | 39.7 | 19.8 | 4.4
O=C(NC1CCCCC1)N(Cc1nc2ccccc2c(=O)[nH]1)C1CCCCC1 | 8.7 | -11.5 | -2.9 | -75.2 | -10.0 | -10.2
CCN(CC)CCC=C(c1cccs1)c1cccs1 | -10.5 | 4.4 | 6.8 | 3.2 | -11.3 | -22.4
O=C1NC(=O)C2C3OC(C(Br)C3Br)C12 (centres undefined) | -7.7 | 6.8 | 4.1 | 5.7 | 19.2 | 7.2
c1ccc(COc2cccc(-c3cc4nc(NCCc5ccncc5)ccn4n3)c2)cc1 | 7.5 | 61.0* | -15.0 | -153.8 | 40.4 | 34.4
Cc1ccc(C(=O)OCC(=O)Nc2ccc3c(c2)OCO3)c(O)c1 | 11.7 | -16.2 | -12.3 | -34.1 | -11.5 | -90.6
COc1ccc(NC(=O)CN(C)C(=O)c2cc(-c3cccs3)nn2-c2ccccc2)cc1 | 2.5 | 13.2 | -2.8 | 6.8 | -0.4 | 27.9
CCN(CC)CC(C)(C)C(=O)/C=C/c1ccc(/C=C/C(=O)C(C)(C)CN(CC)CC)cc1 | 91.6* | 102.5* | -65.5* | 91.3* | 44.4 | 102.2*
N#CC1=C(N)SC(N)=C(C#N)C1c1cccc(Oc2ccccc2)c1 | 6.9 | 45.9 | -2.4 | -18.4 | 61.7* | 12.7
O=C(CN(Cc1ccccc1F)C(=O)c1csnn1)NC1CCCCC1 | -8.9 | -1.1 | 1.5 | 56.6* | -1.0 | 4.5
CCCC(O)(c1ccccc1)C(CN1CCOCC1)c1ccccc1 (centres undefined) | 13.4 | 15.8 | -1.7 | 9.9 | -14.1 | 5.6
SMILES | CF NFkB inh | TWEAK Fn14 block | KKLEB cytotox | HIF-2a inh | TROY signal inh | Peg3 promoter
Clc1ccc(-c2nnc(CSc3nnc(-c4cccs4)n3Cc3ccccc3)o2)cc1 | -1.4 | 63.6* | 4.4 | 17.7 | 47.8 | 46.0
Cc1ccc(C(=O)CCS(=O)(=O)c2ccc(Br)cc2)cc1 | 10.0 | 3.6 | 5.7 | 12.3 | -6.0 | 22.0
CC(=O)c1ccccc1C(=O)N1CCCC(C(=O)c2ccc(C(F)(F)F)cc2)C1 (centres undefined) | -1.0 | -15.5 | -6.9 | -156.8 | -23.1 | -129.3
Cc1cc(C)c(NC(=O)C2CC(=O)N(C3CCCC3)C2)c(C)c1 (centres undefined) | 3.6 | -5.9 | -13.5 | 4.4 | 4.0 | 9.2
C#CCOCCOCCOCCNc1nc(N2CCN(C(=O)CCCCCCCCCCNC(=O)[C@H](CCCCN)n3cc(CCO)nn3)CC2)nc(N2CCN(C(=O)CCCCCCCCCCNC(=O)[C@@H]([C@H](C)O)n3cc(C)nn3)CC2)n1 | 2.3 | -14.6 | 0.7 | -4.9 | -2.0 | 29.2
CCOC(=O)C1=CC[C@@H](c2ccc([N+](=O)[O-])cc2)N(S(=O)(=O)c2ccc(C)cc2)[C@H]1c1ccccc1 | -15.2 | 26.4 | 1.5 | 14.5 | -1.6 | 19.7
O=C1C(=Cc2ccccn2)CCc2ccccc21 | 61.4* | 53.7* | -5.4 | -76.6 | -24.5 | -72.0
c1cncc(-c2csc(-c3cccnc3)n2)c1 | 2.9 | -1.5 | -9.5 | -32.4 | -9.9 | -62.9
O=C1[C@H](Oc2ccccc2)[C@@H](c2ccccc2)N1c1ccncc1 | 48.9 | 65.0* | -28.6 | -69.9 | 56.4* | 33.2
CCN(CC)CCN(C(=O)c1ccc2c(c1)CCCC2)c1nc2ccc(C)cc2s1 | 4.7 | 12.4 | 0.4 | -27.9 | -13.4 | -32.5
CS(=O)(=O)N(CC(=O)N1CCC(C(N)=O)CC1)Cc1ccc(Cl)c(Cl)c1 | 18.7 | -3.3 | 0.5 | 9.1 | 11.1 | 2.1
Nc1cc2c(cc1Cl)-c1ccccc1C2=NO | 46.0 | 44.0 | 12.9 | -224.7 | -17.0 | -302.6
COc1ccccc1C(=O)NC(=S)Nc1ccccc1N1CCCC1 | -23.1 | 75.5* | -10.9 | -105.2 | 77.8* | -29.2
O=C(COC(=O)COc1ccc(Br)cc1)NC1CCCCCC1 | 5.0 | 0.7 | -1.2 | 9.5 | 78.9* | 7.4
O=C(c1cnc(N2CCN(c3ncccn3)CC2)c2ccccc12)N1CCN(c2ccccn2)CC1 | 8.0 | 49.3 | -2.9 | 22.1 | 34.0 | 27.9
CCOC(=O)c1c(-c2ccccc2)oc2ccc(OCC(O)CN(C)C)cc12 (centres undefined) | -3.8 | -54.8 | -1.0 | 5.8 | -147.1 | 105.3*
Cc1cc(COc2ccccc2O)on1 | -8.9 | 85.6* | 10.2 | -0.3 | · | -7.3
O=C(NC(Nc1nc2ccc([N+](=O)[O-])cc2s1)(C(F)(F)F)C(F)(F)F)c1cccnc1 | 54.9* | 51.4* | -47.5 | 11.7 | 14.8 | 12.4
O=C(/C=C\Nc1cccc(F)c1)c1ccc2c(c1)OCO2 | -5.5 | 81.1* | -34.3 | -22.5 | 3.1 | -35.6
CCN1/C(=C/C=C/c2oc3ccc(-c4ccccc4)cc3[n+]2CC)Oc2ccc(-c3ccccc3)cc21 | -412.3 | 55.9* | -20.0 | 86.5* | -0.7 | 83.8*
Clc1ccc2c(NNc3ccccc3Cl)ccnc2c1 | 3.9 | -15.3 | -3.3 | -10.8 | -32.1 | -17.6

Compound activity: PubChem, Sanford-Burnham Center for Chemical Genomics
